# Measured values reported in PubChem BioAssay AID504465 (National Center for Advancing Translational Sciences (NCATS), 2011).
# The campaign covered roughly 2,100 compounds. About 210 (10%) were called active. About 53% were inconclusive and are not listed. Calls come from the whole dose curve; as a rule, active = well fitted inhibition curve with a large enough effect; inconclusive = small, poorly fitted or top-dose-only effect, or effect the other way; inactive = no such curve, though single readings can be large or run the other way. Some of the results follow.
# Experiment: IN Cell qHTS Assay for Inhibitors of the mTORC1 Signaling Pathway in MEF (Tsc2-/-, p53-/-) Cells: Sytravon; note: nearly all actives have a fitted effect of over 60% in size
# Details: phospho-rpS6 immunofluorescence, 24 h; series mostly up to 38.3 µM; activity, negative = inhibition: at the top concentration
# Procedure, shortened: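 Immunofluorescence of rpS6 phosphorylation (Ser235/236) in mouse embryonic fibroblasts lacking Tsc2 and p53, after 24 h compound exposure; Hoechst-normalized signal imaged, each well scored as % active cells relative to rapamycin (7.5 nM) and DMSO controls.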
# Potency is the fitted concentration of half-maximal effect.
Structure (SMILES),"activity, negative = inhibition",Potency
COc1ccccc1Nc1nn2c(=O)c3ccc(C(=O)NCCC4=CCCCC4)cc3nc2s1,-95.7% (inactive),–
Cc1ccc(C(=O)c2cn(CC(=O)NCc3ccccc3Cl)c3nc(C)ccc3c2=O)cc1,1.08% (inactive),–
CCCN(CCC)CCCNC(=O)c1cc2c(-c3ccc(Cl)cc3)nn(C)c2s1,–,2.61 µM (active)
Cc1ccc(Sc2c(C)nn(C(=O)COc3ccccc3)c2C)cc1,–,6.56 µM (active)
Cc1ccc(Cl)cc1NC(=O)CCn1cnc2ccccc2c1=O,-0.138% (inactive),–
O=C(Cn1cc(SCc2ccc(F)cc2)c2ccccc21)N1CCCCCC1,-24.4% (inactive),–
Cc1nnc(SCC(=O)NCc2ccccc2F)c2nn(-c3ccc(Cl)cc3)c(C)c12,0% (inactive),–
CC1CCCCN1S(=O)(=O)c1ccc(C(=O)Nc2sc3c(c2C(N)=O)CC(C)(C)NC3(C)C)cc1 (configuration not stated),6.25% (inactive),–
Cc1cccc(-c2nc3cc(NC(=O)Cc4ccc(Cl)cc4)ccc3o2)c1,-15.8% (inactive),–
COc1ccc(C(=O)Nc2cccc(-c3cn4ccsc4n3)c2)cc1OC,-19.6% (inactive),–
CCOC(=O)N1CCc2c(sc3c2C(=O)NC(c2ccc(C(=O)OC)cc2)N3)C1 (configuration not stated),-10.6% (inactive),–
Cc1ccc(OCCn2c(CNc3cccc(C)c3)nc3ccccc32)cc1,3.56% (inactive),–
Cc1nn(C)c2c1c(-c1ccccc1)cc(=O)n2Cc1ccccc1C#N,0.892% (inactive),–
COc1ccc(Nc2nnc(-c3ccc(C)c(S(=O)(=O)N4CCN(C)CC4)c3)c3ccccc23)cc1,–,16.5 µM (active)
Cc1ccc(NC(=O)/C=C\C(=O)N(c2ccc(C(C)C)cc2)C(C(=O)NCc2ccco2)c2ccc(F)cc2)cc1 (configuration not stated),6.25% (inactive),–
Cc1ccc2[nH]c(=O)c3cc(C(=O)NCCCN4CCC(C)CC4)sc3c2c1,–,5.85 µM (active)
COc1ccc(N2CCN(CCCNC(=O)c3cc(Nc4ccccc4OC)nc4ccccc34)CC2)cc1,0% (inactive),–
Cc1ccc(OCC(=O)NCC2(N3CCN(C)CC3)CCCCC2)cc1,-19.1% (inactive),–
O=C1CC(c2c(F)cccc2Cl)c2c(ccc3ccccc23)N1 (configuration not stated),2% (inactive),–
COc1cc2c(cc1OC)n(CC(=O)c1ccc(F)cc1)c(=O)n1nc(CCn3nc(C)cc3C)nc21,-8.82% (inactive),–
COc1ccc(CNC(=O)CCCc2cn(C)c3ccccc23)c(OC)c1,6.25% (inactive),–
Cc1ccc(-n2c(SCc3nc(-c4ccccc4C)no3)nnc2-c2ccncc2)cc1C,-7.02% (inactive),–
CCCn1c(=O)sc2cc(NC(=O)c3ccc(OC)c(Br)c3)ccc21,17% (inactive),–

Structure (SMILES),"activity, negative = inhibition",Potency
Cc1cccc(NC(=O)c2ccc(F)c(S(=O)(=O)NCc3ccc4c(c3)OCO4)c2)c1,6.25% (inactive),–
CC1=C(c2ccc(C)c(C)c2)S(=O)(=O)N(Cc2ccc(C(=O)Nc3cc(F)ccc3F)cc2)C1=O,-0.206% (inactive),–
COc1ccc(Cn2ccc3nc(C)c(C(=O)N4CCN(c5ccc(OC)cc5)CC4)cc3c2=O)cc1,-1.62% (inactive),–
CCC(C)NC(=O)CSc1nc2cc3c(cc2c(=O)n1CCCC(=O)NCCc1ccc(OC)c(OC)c1)OCO3 (configuration not stated),-1.63% (inactive),–
CSc1ccc(CCNC(=O)C(C)n2nc(C)c3sc4ccccc4c3c2=O)cc1 (configuration not stated),–,1.17 µM (active)
Cc1ccc2nc3c(cc(C(=O)NC4CCCCC4)c(=N)n3C(C)C)c(=O)n2c1,-26.3% (inactive),–
COc1ccc(Nc2cc(C)nc3c(C)c(C)ccc23)cc1,0% (inactive),–
COc1ccccc1NC(=O)C1=C(C)Nc2nc(SCc3ccccc3)nn2C1c1cccs1 (configuration not stated),-16.2% (inactive),–
COc1ccc(CNC(=O)c2cc(-c3ccc(Br)s3)nc3ccccc23)c(OC)c1,-13.5% (inactive),–
Cc1cccc(Nc2nc(Nc3cccc(C)c3)nc(N3CCOCC3)n2)c1,–,1.47 µM (active)
O=C(Nc1ccc(Br)cc1)c1cc(S(=O)(=O)NC2CCCC2)ccc1F,6.25% (inactive),–
CCOC(=O)c1c(C)oc2nc(C)nc(NCc3ccc(Cl)cc3)c12,-2.13% (inactive),–
c1ccc(CNc2ncnc3[nH]ncc23)cc1,6.25% (inactive),–
CSc1ccc(CCNC(=O)CCn2c(=O)c3cccn3c3ccc(F)cc32)cc1,-19.8% (inactive),–
Cc1c2cnn(CC(=O)NCc3ccccc3)c(=O)c2c(C)n1Cc1cccc(Cl)c1,-19.8% (inactive),–
COc1ccc(NC(=O)CCS(=O)(=O)c2nc(-c3cccs3)cc(C(F)(F)F)n2)cc1OC,–,16.5 µM (active)
CCCCS(=O)(=O)c1oc(-c2cccs2)nc1S(=O)(=O)c1ccccc1,–,0.585 µM (active)
COc1ccc(/C=C/C(=O)Nc2ccc3nc4c(c(Nc5ccc(OC)c(OC)c5)c3c2)CCCC4)cc1,–,3.69 µM (active)
CCCN1C(=O)C(O)(CC(=O)c2ccc(C(C)C)cc2)c2ccccc21 (configuration not stated),-15.2% (inactive),–
CC(C)(C)c1ccc(OCC(=O)NCC2(N3CCOCC3)CCCCC2)cc1,-38.2% (inactive),–
CC(C)OCCCN1C(=O)c2[nH]nc(-c3ccccc3O)c2C1c1ccc(OCc2ccccc2)cc1 (configuration not stated),–,18.5 µM (active)
COc1ccc(-c2nc(SCC(=O)Nc3ccc4c(c3)OCCO4)c(-c3ccc(F)cc3)[nH]2)cc1,-6.12% (inactive),–
CCOc1cc(CNc2ccc(O)cc2)cc(Cl)c1OCc1ccccc1,-100% (inactive),–

Structure (SMILES),"activity, negative = inhibition",Potency
Cc1n[nH]c(C)c1S(=O)(=O)N(CC(=O)Nc1ccc(C(F)(F)F)cc1)c1ccc(C(C)C)cc1,-100% (inactive),–
Cc1cccc(-n2nnnc2S(C)(=O)=O)c1,–,1.47 µM (active)
CCOc1ccccc1NC(=O)Cn1c(=O)n(CCC(=O)NCc2ccc3c(c2)OCO3)c(=O)c2ccccc21,–,4.65 µM (active)
Cc1ccc(-c2noc(CCCC(=O)NCc3ccco3)n2)cc1,-11.7% (inactive),–
Cc1ccccc1Oc1nc2ccccn2c(=O)c1/C=C(\C#N)c1nc2ccccc2[nH]1,10.8% (inactive),–
CCC(C(=O)Nc1cc(-c2nc3cccnc3s2)ccc1C)c1ccccc1 (configuration not stated),-14.5% (inactive),–
Clc1ccc(-n2ncc3c(NC4CCCC4)ncnc32)cc1,6.25% (inactive),–
CCOc1ccc(C2=C(C(C)=O)Sc3nnc(C)n3N2C(C)=O)cc1,-20.9% (inactive),–
CCCS(=O)(=O)c1ncc(Cl)c(C(=O)Nc2scc(-c3ccccc3)c2C(=O)OCC)n1,-21.1% (inactive),–
COc1cc(Nc2nc(SCC(=O)c3ccc(Cl)c(Cl)c3)nc3ccccc23)cc(OC)c1,-6.06% (inactive),–
Cc1ccc(C)c(NC(=O)c2nc(S(=O)(=O)Cc3ccc(F)cc3)ncc2Cl)c1,–,3.29 µM (active)
CCOC(=O)c1ccc(N2C(=O)c3n[nH]c(-c4cccs4)c3C2c2ccc(CC)cc2)cc1 (configuration not stated),-94.6% (inactive),–
CCc1ccc(Sc2cc(C(=O)NCCCN3CCC(C)CC3)c3ccccc3n2)cc1,6.25% (inactive),–
Cc1c(C(=O)N2CCC(C)CC2)c(S(=O)(=O)N(Cc2ccccc2)C(C)(C)C)c(C)n1C,0% (inactive),–
Cc1cc(C)c(NC(=O)c2cc(S(=O)(=O)NCCC3=CCCCC3)ccc2F)c(C)c1,6.25% (inactive),–
CCCCNC(=O)c1ccc2c(c1)N=C(CC)c1ccccc1S2,29.1% (inactive),–
Cc1cc(N2CCN(C)CC2)nc2ccc(NC(=O)c3ccc(C(C)(C)C)cc3)cc12,–,1.85 µM (active)
COc1ccccc1NC(=O)CSc1nnc2c(n1)[nH]c1ccccc12,-25.8% (inactive),–
CCOCCc1nn2c(=O)cc(COC(=O)c3ccc(NC(=O)c4cccs4)cc3)nc2s1,-7.25% (inactive),–
CCCCCC(=O)Nc1ccc(NC(=O)c2cc3ccccc3o2)c(OC)c1,–,18.5 µM (active)
CCN(CC)CCCNC(=O)c1nn(C)c2c1CSc1ccccc1-2,3.66% (inactive),–
COc1ccc(NC(=O)CSc2nc(-c3ccco3)cc(C(F)(F)F)n2)cc1Cl,-5% (inactive),–
CCCN1C(=O)c2[nH]nc(-c3ccccc3O)c2C1c1ccc(OCc2ccccc2)c(OC)c1 (configuration not stated),-29% (inactive),–

Structure (SMILES),"activity, negative = inhibition",Potency
CN1CCc2c(sc(NC(=O)CSc3ccc(F)cc3)c2-c2nc3ccccc3s2)C1,-2.19% (inactive),–
O=C1CSC2(C(=O)N(Cc3cccc(C(F)(F)F)c3)c3ccccc32)N1c1ccc(F)c(F)c1 (configuration not stated),-6.7% (inactive),–
Cc1cc(C)cc(NC(=O)C2CCCN2S(=O)(=O)c2ccc3nc(-c4ccccc4)[nH]c3c2)c1 (configuration not stated),-4.65% (inactive),–
COc1cc2nc(Nc3ccc(C)c(C)c3)nc(N)c2cc1OC,–,4.14 µM (active)
CC(C)(C)c1ccc(C(=O)N2CCCCC2CCN2CCCCC2)cc1 (configuration not stated),-14.5% (inactive),–
Cc1ccc(CN2C(=O)C(O)(c3c(C)[nH]c4ccccc34)c3ccccc32)cc1 (configuration not stated),-20.6% (inactive),–
CCOc1cccc(NC(=O)C2CC(=O)N(CC)C(=Nc3ccc(F)cc3)S2)c1 (configuration not stated),-11.8% (inactive),–
COc1ccc(C)cc1NC(=O)C(NS(=O)(=O)c1cccs1)c1ccccc1 (configuration not stated),-19.2% (inactive),–
COc1ccc(C)cc1Nc1c2c(nc3ccccc13)CCC2,–,7.36 µM (active)
CCOC(=O)c1cc(S(=O)(=O)NCc2ccc(C)cc2)[nH]n1,-2.92% (inactive),–
CC(C)CCN(C(=O)Nc1ccc(Cl)c(Cl)c1)C1CCN(C(C)C)CC1,6.25% (inactive),–
CCCN(CCC)CCCNC(=O)C1CCN(c2nc3ccc(CC)cc3s2)CC1,–,6.56 µM (active)
Cc1cccc(CS(=O)(=O)c2ncc(Cl)c(C(=O)NCc3ccccc3)n2)c1,–,18.5 µM (active)
COc1ccccc1C(=O)OCc1cc(=O)n2nc(C3CC3)sc2n1,0.274% (inactive),–
CCOC(=O)C1CCCN(C(=O)Cn2c(=O)cc(C)c3c(C)nn(C)c32)C1 (configuration not stated),-0.372% (inactive),–
CN1CCc2c(sc(NC(=O)CSc3ccccc3)c2-c2nc3ccccc3s2)C1,0.735% (inactive),–
COc1ccc(CNC(=O)C2CCC(CNS(=O)(=O)c3cccs3)CC2)cc1 (configuration not stated),21.6% (inactive),–
COc1ccc(S(=O)(=O)NC2(C(F)(F)F)NC(=O)N(CCc3ccc(OC)c(OC)c3)C2=O)cc1 (configuration not stated),-12.2% (inactive),–
O=C1c2[nH]nc(-c3ccccc3O)c2C(c2ccc(Cl)cc2)N1CCc1ccccc1 (configuration not stated),-15.5% (inactive),–
CCC(=O)Nc1cc(-c2nc3cc(C)cc(C)c3o2)ccc1C,-20.3% (inactive),–
Cc1ccc(NC(=O)C(Cc2c[nH]c3ccccc23)NC(=O)OC(C)(C)C)c(C)c1 (configuration not stated),30.2% (inactive),–
CCC1(C)CC(=O)c2c(ccc3oc(C(=O)NCc4ccccc4)c(C)c23)O1 (configuration not stated),-8.68% (inactive),–
CCOc1ccc(OCC)c(NC(=O)C(NS(=O)(=O)c2cccs2)c2ccccc2)c1 (configuration not stated),1.85% (inactive),–
